Activity calls are given as the source filed them. No rule for the calls is given here.
The molecules below were run against Pantothenate synthetase (Mycobacterium tuberculosis (strain ATCC 25618 / H37Rv)) (UniProt P9WIL5) (assay: Coupled enzyme confirmation of inhibitors against recombinant Mtb PanC (AID 375;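 also: 0% = full reaction with vehicle and 100% = no enzyme background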)). Conditions: coupled enzyme assay; at 10 µM, stronger effect = higher value.
Chain of Pantothenate synthetase (Mycobacterium tuberculosis (strain ATCC 25618 / H37Rv)) (P9WIL5 whole entry, looked up): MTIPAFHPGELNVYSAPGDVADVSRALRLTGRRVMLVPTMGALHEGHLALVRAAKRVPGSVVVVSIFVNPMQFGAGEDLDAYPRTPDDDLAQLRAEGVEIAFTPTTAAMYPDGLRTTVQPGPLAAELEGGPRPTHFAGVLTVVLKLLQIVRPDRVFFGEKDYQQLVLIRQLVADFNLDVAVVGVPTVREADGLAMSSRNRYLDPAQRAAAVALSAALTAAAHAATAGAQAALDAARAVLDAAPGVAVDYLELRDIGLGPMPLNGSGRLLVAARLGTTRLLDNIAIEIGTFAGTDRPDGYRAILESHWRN

Q: For N#CCCn1ccc(NC(=O)c2ccc(Cl)cc2)n1, which inhibition is on record?
A: 0% (inactive)

Q: With CCOc1cc(C(=O)N2CCN=C2SC)cc(OCC)c1OCC as the molecule, how does the inhibition read?
A: 7% (inactive)

Q: CC(=O)Nc1ccc(S(=O)(=O)N2CCN(C(=O)CCC3CCCC3)CC2)cc1 was tested. Which inhibition did it give?
A: 0% (inactive)

Q: OC1C=CSc2nc3ccccc3n21 (configuration not stated) was tested. Which inhibition did it give?
A: 0% (inactive)

Q: With CCCCCc1c(C)nc(N2CCc3ccccc32)[nH]c1=O as the molecule, how does the inhibition read?
A: 0% (inactive)

Q: With O=C(Nc1cccc(NC(=O)c2ccco2)c1)c1ccc2c(c1)OCO2 as the molecule, how does the inhibition read?
A: 0% (inactive)

Q: With O=C(CP(=O)(c1ccccc1)c1ccccc1)N1CCCCC1 as the molecule, how does the inhibition read?
A: 6% (inactive)

Q: CCN(CC)S(=O)(=O)c1ccc(NC(=O)c2cccc3c2C(=O)N(CCOC)C3)cc1 was tested. Which inhibition did it give?
A: 4% (inactive)

Q: CCC(=O)N(Cc1ccco1)c1nc(-c2cc(OC)ccc2OC)cs1 was tested. Which inhibition did it give?
A: 0% (inactive)

Q: With CCOC(=O)C(C(=O)OCC)C(C)C#CCN1CCCCC1 (configuration not stated) as the molecule, how does the inhibition read?
A: 4% (inactive)

Q: Which inhibition does the source give for O=C(CN1C(=O)c2cccc3cccc1c23)N1CCN(c2ccccc2)CC1 here?
A: 0% (inactive)

Q: For COc1cccc(-n2ccnc2SCC(=O)N2CCc3ccccc32)c1, which inhibition is on record?
A: 0% (inactive)

Q: CCOC(=O)c1nnn(-c2nonc2NC(C)=O)c1C was tested. Which inhibition did it give?
A: 8% (inactive)

Q: With Cc1ccc(CSc2nc3c(c(=O)[nH]2)C(c2ccncc2)C2=C(CCCC2=O)N3)cc1 (configuration not stated) as the molecule, how does the inhibition read?
A: 4% (inactive)

Q: CCN(CC)S(=O)(=O)c1ccc(NC(=O)Cn2cnc3ccccc3c2=O)cc1 was tested. Which inhibition did it give?
A: 0% (inactive)

Q: With CN1CCN(CC(=O)N2c3ccccc3C(C)(c3ccccc3)CC2(C)C)CC1 (configuration not stated) as the molecule, how does the inhibition read?
A: 0% (inactive)

Q: With CS(=O)(=O)NCc1nnc(SCC(=O)NC2CCCCC2)n1-c1ccc(F)cc1 as the molecule, how does the inhibition read?
A: 0% (inactive)
